1 sequence from publication PMC7862700, “An all-to-all approach to the identification of sequence-specific readers for epigenetic DNA modifications on cytosine” can be followed below.

Assay in all cases: DAPPL (digital affinity profiling via proximity ligation, sequencing); 10 mM Tris-HCl pH 7.5, 50 mM NaCl, 1 mM DTT, 4% glycerol, room temperature, 30 min; GST-TFs on glutathione beads, 16-mer random dsDNA library, 0.1% formaldehyde crosslink after washing; high values mean tight binding
The target of one assay is T1, FEV (Homo sapiens, UniProt Q99581 1-238).
T1 sequence: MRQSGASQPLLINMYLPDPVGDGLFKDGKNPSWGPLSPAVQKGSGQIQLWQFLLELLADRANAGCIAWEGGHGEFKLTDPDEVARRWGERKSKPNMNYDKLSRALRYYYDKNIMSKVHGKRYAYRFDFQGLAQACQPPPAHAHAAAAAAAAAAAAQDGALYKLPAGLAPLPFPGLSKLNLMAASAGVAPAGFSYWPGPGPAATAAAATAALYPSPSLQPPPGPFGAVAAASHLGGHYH
Particulars: protein: recombinant; tags: N-terminal GST; dsDNA, one strand shown. The method, boiled down:
(§1)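 Sequencing on an Illumina NextSeq500 followed washing, crosslinking with 0.1% formaldehyde, proximity ligation (BsaI/T4 ligase, 1 h, 37 °C) and PCR amplification of pools that had been incubated for 30 min at room temperature with 200 nmole of a random double-stranded 16-mer DNA library in Tris/NaCl/DTT/glycerol buffer. Each pool held DNA-barcoded human transcription factors, expressed in yeast as GST fusions and captured on glutathione beads, plus a tag-only sample. Binding signal is a hexamer's read frequency for a factor divided by its frequency in the tag-only sample.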

A further assay has as its target ETV5 (Homo sapiens, UniProt P41161 1-510). Particulars: protein: recombinant; tags: N-terminal GST; dsDNA, one strand shown. The essentials:
as §1

A further assay deals with HSF1 (Homo sapiens, UniProt Q00613 1-529). Particulars: protein: recombinant; tags: N-terminal GST; chain copies: 3; dsDNA, one strand shown. The method, boiled down: as §1
The target in another assay is T2, SPIC (Homo sapiens, UniProt Q8N5J4 1-248).
T2 sequence: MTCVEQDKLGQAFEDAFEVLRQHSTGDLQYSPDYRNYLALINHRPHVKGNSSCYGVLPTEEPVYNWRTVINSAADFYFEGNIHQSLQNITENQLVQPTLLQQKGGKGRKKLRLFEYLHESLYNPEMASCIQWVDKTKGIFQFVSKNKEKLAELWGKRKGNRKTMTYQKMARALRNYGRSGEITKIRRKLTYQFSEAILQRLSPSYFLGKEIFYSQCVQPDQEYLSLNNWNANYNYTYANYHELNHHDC
Particulars: protein: recombinant; tags: N-terminal GST; dsDNA, one strand shown. The essentials:
as §1

A further assay deals with ELF4 (Homo sapiens, UniProt Q99607 1-663). Particulars: protein: recombinant; tags: N-terminal GST; dsDNA, one strand shown. The method, boiled down: as §1
The target in the next assay is T3, ELK4 (Homo sapiens, UniProt P28324-2 1-405).
T3 sequence: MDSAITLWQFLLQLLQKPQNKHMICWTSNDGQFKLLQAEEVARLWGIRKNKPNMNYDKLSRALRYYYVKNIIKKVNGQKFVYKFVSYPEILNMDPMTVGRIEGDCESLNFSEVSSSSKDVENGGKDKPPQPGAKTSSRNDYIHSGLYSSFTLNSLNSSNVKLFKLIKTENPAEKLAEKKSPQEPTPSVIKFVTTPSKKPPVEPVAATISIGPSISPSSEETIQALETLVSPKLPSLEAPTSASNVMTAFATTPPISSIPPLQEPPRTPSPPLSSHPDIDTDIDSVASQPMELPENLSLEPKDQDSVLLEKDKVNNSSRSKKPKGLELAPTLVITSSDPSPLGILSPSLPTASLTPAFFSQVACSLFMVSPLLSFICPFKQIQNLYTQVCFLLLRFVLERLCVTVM
Particulars: protein: recombinant; tags: N-terminal GST; dsDNA, one strand shown. The method, boiled down:
as §1

A further assay deals with T4, ETV2 (Homo sapiens, UniProt O00321 1-342).
T4 sequence: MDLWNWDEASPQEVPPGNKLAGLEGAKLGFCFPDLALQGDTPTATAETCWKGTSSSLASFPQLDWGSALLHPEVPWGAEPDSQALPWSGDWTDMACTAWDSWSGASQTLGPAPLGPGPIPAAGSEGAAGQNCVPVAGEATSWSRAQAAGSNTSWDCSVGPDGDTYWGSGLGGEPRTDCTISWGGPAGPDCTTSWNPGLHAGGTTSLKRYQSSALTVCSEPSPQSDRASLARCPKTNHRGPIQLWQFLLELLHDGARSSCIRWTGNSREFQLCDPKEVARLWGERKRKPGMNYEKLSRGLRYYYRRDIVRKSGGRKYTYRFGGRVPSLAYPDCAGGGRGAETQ
As to conditions: protein: recombinant; tags: N-terminal GST; dsDNA, one strand shown. The method, boiled down: as §1

For the next assay, the target named is T5, ELF3 (Homo sapiens, UniProt P78545 1-371).
T5 sequence: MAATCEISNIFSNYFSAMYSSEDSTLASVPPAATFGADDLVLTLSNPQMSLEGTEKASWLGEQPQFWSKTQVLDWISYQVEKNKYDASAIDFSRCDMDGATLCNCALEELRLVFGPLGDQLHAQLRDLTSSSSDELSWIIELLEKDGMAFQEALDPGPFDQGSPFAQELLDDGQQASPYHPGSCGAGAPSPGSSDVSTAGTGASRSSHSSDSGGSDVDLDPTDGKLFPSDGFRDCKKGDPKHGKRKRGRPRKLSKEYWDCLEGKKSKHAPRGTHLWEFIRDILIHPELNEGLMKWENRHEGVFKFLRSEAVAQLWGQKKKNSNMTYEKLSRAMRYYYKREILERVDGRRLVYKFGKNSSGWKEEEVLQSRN
Particulars: protein: recombinant; tags: N-terminal GST; dsDNA, one strand shown. The essentials:
as §1

The next assay has as its target CRX (Homo sapiens, UniProt O43186 1-299). As to conditions: protein: recombinant; tags: N-terminal GST; dsDNA, one strand shown. The essentials:
as §1

A further assay concerns the target ETV1 (Homo sapiens, UniProt P50549 1-477). As to conditions: protein: recombinant; tags: N-terminal GST; dsDNA, one strand shown. The method, boiled down: as §1
For a further assay, the target named is T6, ERF (Homo sapiens, UniProt P50548 1-548).
T6 sequence: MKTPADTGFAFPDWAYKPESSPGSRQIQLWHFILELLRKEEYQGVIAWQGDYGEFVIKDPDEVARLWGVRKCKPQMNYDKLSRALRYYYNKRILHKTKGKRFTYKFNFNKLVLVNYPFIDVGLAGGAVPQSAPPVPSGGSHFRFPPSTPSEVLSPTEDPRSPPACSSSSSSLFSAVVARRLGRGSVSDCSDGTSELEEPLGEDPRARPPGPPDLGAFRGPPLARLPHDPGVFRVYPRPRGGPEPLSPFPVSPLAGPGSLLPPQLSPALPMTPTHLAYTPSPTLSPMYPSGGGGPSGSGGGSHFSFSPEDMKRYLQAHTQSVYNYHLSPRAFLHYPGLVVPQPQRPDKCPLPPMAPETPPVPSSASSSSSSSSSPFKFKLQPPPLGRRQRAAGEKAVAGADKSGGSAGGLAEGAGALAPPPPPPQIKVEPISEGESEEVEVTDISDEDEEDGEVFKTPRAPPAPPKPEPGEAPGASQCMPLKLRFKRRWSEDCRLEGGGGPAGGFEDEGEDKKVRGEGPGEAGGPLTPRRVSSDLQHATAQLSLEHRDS
As to conditions: protein: recombinant; tags: N-terminal GST; dsDNA, one strand shown. The method, boiled down:
as §1

In the next assay the target is T7, ETV3L (Homo sapiens, UniProt Q6ZN32 1-361).
T7 sequence: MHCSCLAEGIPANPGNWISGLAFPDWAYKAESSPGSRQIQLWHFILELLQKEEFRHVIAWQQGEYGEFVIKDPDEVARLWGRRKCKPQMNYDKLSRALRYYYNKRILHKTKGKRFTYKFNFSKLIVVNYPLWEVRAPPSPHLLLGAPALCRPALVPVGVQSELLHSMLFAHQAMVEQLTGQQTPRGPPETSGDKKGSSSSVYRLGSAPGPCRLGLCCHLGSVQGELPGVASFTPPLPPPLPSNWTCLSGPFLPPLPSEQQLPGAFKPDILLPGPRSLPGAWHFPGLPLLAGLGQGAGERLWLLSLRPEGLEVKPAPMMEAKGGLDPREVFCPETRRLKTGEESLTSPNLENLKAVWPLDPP
Particulars: protein: recombinant; tags: N-terminal GST; dsDNA, one strand shown. The essentials:
as §1

A further assay has as its target T8, ETS2 (Homo sapiens, UniProt P15036 1-469).
T8 sequence: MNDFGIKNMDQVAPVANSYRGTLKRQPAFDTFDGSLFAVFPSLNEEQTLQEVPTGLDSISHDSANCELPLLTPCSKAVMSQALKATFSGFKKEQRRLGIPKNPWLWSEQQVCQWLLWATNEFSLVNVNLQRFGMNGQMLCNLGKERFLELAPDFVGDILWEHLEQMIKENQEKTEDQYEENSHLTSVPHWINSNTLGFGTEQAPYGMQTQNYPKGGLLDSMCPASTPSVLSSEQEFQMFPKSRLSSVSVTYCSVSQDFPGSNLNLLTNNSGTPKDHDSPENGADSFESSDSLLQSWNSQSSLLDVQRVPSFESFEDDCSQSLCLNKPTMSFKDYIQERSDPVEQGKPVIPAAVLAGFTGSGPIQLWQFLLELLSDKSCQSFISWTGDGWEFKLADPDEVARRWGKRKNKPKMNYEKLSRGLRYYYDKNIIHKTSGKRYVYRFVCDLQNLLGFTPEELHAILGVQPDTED
Particulars: protein: recombinant; tags: N-terminal GST; dsDNA, one strand shown. The essentials:
as §1

Another assay addresses T9, SPDEF (Homo sapiens, UniProt O95238 1-335).
T9 sequence: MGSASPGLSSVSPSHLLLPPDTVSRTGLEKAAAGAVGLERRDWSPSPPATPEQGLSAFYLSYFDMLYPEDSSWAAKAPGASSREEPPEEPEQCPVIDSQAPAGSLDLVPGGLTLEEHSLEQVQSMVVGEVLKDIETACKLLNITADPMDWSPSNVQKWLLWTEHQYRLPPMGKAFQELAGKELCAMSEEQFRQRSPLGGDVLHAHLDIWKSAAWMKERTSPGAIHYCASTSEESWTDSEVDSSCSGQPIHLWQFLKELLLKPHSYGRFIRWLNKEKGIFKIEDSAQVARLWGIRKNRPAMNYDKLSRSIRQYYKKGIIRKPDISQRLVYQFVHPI
As to conditions: protein: recombinant; tags: N-terminal GST; dsDNA, one strand shown. The essentials:
as §1

The target in the next assay is T10, ETV7 (Homo sapiens, UniProt Q9Y603 1-341).
T10 sequence: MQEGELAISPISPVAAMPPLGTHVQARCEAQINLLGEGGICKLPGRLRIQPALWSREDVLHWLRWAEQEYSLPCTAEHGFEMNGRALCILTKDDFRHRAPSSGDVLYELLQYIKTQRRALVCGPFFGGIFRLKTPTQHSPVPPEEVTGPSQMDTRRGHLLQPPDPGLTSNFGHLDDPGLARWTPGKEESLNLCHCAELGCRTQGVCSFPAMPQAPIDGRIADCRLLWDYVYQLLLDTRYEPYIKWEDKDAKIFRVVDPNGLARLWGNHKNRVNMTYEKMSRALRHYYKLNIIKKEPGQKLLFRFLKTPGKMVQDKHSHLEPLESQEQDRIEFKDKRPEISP
As to conditions: protein: recombinant; tags: N-terminal GST; dsDNA, one strand shown. The essentials: as §1

In a further assay the target is T11, ELF5 (Homo sapiens, UniProt Q9UKW6-2 1-255).
T11 sequence: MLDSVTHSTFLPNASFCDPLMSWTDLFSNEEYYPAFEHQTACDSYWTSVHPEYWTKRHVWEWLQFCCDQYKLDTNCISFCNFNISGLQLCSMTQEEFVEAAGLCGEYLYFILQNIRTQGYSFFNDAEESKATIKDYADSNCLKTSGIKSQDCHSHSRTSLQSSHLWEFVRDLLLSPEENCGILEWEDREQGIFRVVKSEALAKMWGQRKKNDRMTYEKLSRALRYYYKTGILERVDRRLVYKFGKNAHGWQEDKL
As to conditions: protein: recombinant; tags: N-terminal GST; dsDNA, one strand shown. The essentials: as §1

The target of a further assay is T12, ETV3 (Homo sapiens, UniProt P41162-2 1-143).
T12 sequence: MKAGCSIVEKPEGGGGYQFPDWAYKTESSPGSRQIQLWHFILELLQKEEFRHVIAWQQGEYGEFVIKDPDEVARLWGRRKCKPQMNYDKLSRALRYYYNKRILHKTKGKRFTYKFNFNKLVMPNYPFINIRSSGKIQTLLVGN
Particulars: protein: recombinant; tags: N-terminal GST; dsDNA, one strand shown. The essentials: as §1

The target in a further assay is ETV6 (Homo sapiens, UniProt P41212 1-452). Particulars: protein: recombinant; tags: N-terminal GST; dsDNA, one strand shown. The method, boiled down:
as §1

Chain of CRX (O43186 whole entry): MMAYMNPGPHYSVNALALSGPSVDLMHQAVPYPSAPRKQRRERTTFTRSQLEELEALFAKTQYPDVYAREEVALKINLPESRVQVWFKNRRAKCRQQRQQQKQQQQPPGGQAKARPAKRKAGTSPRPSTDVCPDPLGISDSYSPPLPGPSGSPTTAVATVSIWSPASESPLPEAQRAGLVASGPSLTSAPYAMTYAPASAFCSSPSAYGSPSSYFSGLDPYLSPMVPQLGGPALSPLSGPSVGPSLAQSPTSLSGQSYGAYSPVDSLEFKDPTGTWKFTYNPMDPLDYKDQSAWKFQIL
Chain of HSF1 (Q00613 whole entry): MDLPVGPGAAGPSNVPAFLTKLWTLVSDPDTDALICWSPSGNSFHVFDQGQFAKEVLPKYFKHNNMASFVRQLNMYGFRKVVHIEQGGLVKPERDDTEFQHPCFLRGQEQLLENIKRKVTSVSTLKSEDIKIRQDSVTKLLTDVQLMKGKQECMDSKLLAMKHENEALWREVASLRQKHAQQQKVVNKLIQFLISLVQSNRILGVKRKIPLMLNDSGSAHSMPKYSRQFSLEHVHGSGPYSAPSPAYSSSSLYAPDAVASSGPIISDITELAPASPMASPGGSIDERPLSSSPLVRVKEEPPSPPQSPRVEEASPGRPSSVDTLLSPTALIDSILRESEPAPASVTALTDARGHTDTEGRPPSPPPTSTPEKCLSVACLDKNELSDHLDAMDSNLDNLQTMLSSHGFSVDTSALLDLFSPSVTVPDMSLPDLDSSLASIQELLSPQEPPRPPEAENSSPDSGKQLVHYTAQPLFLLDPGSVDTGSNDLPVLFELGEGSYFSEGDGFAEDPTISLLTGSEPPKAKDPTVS
Chain of ETV6 (P41212 whole entry): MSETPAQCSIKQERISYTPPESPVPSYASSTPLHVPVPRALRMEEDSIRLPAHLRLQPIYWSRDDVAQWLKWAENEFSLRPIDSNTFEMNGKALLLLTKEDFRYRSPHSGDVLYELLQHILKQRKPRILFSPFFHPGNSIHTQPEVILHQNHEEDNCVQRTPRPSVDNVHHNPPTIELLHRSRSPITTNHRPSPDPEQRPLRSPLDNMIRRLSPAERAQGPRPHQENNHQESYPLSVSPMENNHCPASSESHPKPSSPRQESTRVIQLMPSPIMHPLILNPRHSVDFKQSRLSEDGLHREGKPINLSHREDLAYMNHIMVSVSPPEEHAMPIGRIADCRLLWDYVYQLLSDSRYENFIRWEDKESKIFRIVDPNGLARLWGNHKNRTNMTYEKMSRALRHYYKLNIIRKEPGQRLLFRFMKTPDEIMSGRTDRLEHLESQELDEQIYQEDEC
Chain of ETV1 (P50549 whole entry): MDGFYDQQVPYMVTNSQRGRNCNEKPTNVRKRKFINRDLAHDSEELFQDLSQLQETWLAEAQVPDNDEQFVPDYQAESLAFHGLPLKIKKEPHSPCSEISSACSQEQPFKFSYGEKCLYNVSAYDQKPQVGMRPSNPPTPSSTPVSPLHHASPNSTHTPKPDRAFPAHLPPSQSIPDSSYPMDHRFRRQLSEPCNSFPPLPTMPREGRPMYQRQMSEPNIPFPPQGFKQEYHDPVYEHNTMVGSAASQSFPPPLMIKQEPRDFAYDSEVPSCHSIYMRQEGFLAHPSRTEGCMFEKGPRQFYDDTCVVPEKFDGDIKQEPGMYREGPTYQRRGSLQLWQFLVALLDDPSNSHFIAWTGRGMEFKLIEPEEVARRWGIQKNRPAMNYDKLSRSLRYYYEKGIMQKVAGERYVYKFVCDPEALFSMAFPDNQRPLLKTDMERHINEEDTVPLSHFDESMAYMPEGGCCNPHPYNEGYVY
Chain of ETV5 (P41161 whole entry): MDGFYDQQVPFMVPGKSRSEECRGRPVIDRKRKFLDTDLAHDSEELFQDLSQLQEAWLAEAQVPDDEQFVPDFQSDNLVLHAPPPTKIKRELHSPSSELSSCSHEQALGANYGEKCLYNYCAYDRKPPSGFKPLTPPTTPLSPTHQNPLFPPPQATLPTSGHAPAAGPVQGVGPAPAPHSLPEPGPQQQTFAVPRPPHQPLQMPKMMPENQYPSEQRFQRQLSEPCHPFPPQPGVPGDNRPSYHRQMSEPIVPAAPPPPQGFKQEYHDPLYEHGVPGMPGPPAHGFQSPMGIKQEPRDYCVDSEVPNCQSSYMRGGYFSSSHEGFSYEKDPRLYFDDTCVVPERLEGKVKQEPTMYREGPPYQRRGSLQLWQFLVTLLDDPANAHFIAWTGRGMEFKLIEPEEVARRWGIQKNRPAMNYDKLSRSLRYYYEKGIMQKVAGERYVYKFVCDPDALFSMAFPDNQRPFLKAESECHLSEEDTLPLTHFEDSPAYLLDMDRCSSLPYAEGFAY
Chain of ELF4 (Q99607 whole entry): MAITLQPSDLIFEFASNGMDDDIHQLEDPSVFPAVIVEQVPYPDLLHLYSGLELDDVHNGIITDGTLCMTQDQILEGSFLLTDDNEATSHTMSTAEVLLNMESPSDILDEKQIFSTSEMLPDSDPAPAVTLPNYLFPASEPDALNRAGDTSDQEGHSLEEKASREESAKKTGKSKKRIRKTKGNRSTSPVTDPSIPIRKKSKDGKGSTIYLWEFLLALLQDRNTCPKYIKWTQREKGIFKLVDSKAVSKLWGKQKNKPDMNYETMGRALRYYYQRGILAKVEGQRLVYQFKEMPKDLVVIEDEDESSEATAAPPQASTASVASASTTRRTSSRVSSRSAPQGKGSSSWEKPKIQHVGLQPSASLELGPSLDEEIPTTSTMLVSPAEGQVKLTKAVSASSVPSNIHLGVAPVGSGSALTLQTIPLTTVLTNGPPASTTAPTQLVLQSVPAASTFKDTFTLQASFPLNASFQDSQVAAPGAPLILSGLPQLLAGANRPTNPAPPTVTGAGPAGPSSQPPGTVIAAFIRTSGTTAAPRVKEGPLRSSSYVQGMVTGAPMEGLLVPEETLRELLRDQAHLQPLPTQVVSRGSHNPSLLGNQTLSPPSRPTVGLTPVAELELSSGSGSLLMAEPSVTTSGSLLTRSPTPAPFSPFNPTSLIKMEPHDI

Take TGGTAA: the binding signal was 1.15 fold enrichment (6-mer frequency, TF over GST control) with FEV; 1.23 fold enrichment (6-mer frequency, TF over GST control) with ETV5; 1.45 fold enrichment (6-mer frequency, TF over GST control) in the assay with HSF1; 1.09 fold enrichment (6-mer frequency, TF over GST control) with SPIC; 1.23 fold enrichment (6-mer frequency, TF over GST control) in the assay with ELF4; 1.39 fold enrichment (6-mer frequency, TF over GST control) in the assay with ELK4. The binding signal in the assay with ETV2 is 1.3 fold enrichment (6-mer frequency, TF over GST control); with ELF3, 1.15 fold enrichment (6-mer frequency, TF over GST control); with CRX, 1.51 fold enrichment (6-mer frequency, TF over GST control); in the assay with ETV1, 1.27 fold enrichment (6-mer frequency, TF over GST control); in the assay with ERF, 1.27 fold enrichment (6-mer frequency, TF over GST control); with ETV3L it was 1.25 fold enrichment (6-mer frequency, TF over GST control). Moreover, the binding signal with ETS2 is 1.32 fold enrichment (6-mer frequency, TF over GST control); with SPDEF, 1.19 fold enrichment (6-mer frequency, TF over GST control); in the assay with ETV7 it was 1.4 fold enrichment (6-mer frequency, TF over GST control); in the assay with ELF5, 1.23 fold enrichment (6-mer frequency, TF over GST control); with ETV3, 1.15 fold enrichment (6-mer frequency, TF over GST control); in the assay with ETV6, 1.25 fold enrichment (6-mer frequency, TF over GST control).
